This note sets out measurements from ChEMBL document CHEMBL2218924, “A broad activity screen in support of a chemogenomic map for kinase signalling research and drug discovery” (Biochem J, 2013).

For assay [1], the target named is Tyrosine-protein kinase HCK (Homo sapiens) (UniProt P08631). The following applies: at 1 µM.
Assay [2] shares this target. The following applies: at 10 µM.
Assay [3] shares this target. The following applies: at 1 µM. This is another data set of the same source.
For assay [4] the target is unchanged. The settings on record: at 10 µM. The source holds these as a separate data set.
The target in assay [5] is Insulin-like growth factor 1 receptor (Homo sapiens) (UniProt P08069). The settings on record: at 1 µM.
Chain of Insulin-like growth factor 1 receptor (Homo sapiens) (P08069 31-736 limits assumed): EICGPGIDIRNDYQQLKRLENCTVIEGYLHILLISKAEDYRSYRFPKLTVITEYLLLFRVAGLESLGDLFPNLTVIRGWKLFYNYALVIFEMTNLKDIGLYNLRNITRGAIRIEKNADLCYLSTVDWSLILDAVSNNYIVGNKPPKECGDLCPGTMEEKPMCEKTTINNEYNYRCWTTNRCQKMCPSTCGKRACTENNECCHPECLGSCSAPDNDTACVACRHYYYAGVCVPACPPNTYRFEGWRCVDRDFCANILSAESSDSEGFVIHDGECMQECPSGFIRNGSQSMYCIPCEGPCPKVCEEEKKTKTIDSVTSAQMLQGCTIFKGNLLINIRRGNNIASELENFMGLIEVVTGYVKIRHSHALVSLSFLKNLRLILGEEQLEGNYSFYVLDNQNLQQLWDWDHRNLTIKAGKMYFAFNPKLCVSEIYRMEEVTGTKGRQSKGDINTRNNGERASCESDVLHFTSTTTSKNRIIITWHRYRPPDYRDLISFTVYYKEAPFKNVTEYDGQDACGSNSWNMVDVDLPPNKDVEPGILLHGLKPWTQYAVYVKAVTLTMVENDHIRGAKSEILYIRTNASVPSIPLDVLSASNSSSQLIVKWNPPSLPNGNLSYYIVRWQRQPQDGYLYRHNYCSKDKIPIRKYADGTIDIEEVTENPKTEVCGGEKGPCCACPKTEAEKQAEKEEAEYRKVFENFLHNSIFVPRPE
Chain of Insulin-like growth factor 1 receptor (Homo sapiens) (P08069 741-1367 limits assumed): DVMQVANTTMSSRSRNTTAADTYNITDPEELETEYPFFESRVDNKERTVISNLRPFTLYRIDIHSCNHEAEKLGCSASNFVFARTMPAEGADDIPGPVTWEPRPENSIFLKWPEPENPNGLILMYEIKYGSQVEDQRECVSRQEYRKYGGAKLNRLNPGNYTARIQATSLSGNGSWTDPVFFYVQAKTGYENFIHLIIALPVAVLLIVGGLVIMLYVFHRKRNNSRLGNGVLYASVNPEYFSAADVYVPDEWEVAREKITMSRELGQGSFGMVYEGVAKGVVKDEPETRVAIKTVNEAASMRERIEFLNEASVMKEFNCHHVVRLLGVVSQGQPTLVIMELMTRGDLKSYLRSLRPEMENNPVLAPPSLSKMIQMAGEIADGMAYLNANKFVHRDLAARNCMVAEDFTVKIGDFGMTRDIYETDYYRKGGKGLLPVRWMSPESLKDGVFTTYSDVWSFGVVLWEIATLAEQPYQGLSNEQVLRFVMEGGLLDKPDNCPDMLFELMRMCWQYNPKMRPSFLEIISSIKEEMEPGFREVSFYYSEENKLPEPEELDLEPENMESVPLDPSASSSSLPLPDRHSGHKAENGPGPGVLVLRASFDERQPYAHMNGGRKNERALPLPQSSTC
Assay [6] shares this target. The settings on record: at 10 µM.
The target of assay [7] is T1, Protein kinase C zeta type (Homo sapiens) (UniProt Q05513).
T1 sequence (whole entry): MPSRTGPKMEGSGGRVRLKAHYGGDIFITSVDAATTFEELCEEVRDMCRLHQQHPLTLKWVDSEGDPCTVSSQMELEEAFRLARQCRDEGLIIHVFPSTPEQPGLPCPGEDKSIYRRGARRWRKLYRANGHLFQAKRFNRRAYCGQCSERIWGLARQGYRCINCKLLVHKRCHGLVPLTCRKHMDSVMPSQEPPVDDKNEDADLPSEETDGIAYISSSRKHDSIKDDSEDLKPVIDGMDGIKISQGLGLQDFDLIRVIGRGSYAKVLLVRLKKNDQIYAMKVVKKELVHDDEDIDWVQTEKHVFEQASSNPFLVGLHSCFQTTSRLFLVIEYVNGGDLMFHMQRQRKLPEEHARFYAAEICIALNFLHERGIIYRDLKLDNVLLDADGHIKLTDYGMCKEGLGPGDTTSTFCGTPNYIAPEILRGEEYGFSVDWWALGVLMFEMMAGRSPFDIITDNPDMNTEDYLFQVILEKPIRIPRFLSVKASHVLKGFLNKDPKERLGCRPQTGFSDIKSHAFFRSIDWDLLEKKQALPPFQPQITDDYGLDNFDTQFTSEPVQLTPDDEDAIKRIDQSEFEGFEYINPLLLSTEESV
The following applies: at 10 µM.

For assay [8], the target named is Protein kinase C eta type (Homo sapiens) (UniProt P24723). The following applies: at 1 µM.
Chain of Protein kinase C eta type (Homo sapiens) (P24723 whole entry): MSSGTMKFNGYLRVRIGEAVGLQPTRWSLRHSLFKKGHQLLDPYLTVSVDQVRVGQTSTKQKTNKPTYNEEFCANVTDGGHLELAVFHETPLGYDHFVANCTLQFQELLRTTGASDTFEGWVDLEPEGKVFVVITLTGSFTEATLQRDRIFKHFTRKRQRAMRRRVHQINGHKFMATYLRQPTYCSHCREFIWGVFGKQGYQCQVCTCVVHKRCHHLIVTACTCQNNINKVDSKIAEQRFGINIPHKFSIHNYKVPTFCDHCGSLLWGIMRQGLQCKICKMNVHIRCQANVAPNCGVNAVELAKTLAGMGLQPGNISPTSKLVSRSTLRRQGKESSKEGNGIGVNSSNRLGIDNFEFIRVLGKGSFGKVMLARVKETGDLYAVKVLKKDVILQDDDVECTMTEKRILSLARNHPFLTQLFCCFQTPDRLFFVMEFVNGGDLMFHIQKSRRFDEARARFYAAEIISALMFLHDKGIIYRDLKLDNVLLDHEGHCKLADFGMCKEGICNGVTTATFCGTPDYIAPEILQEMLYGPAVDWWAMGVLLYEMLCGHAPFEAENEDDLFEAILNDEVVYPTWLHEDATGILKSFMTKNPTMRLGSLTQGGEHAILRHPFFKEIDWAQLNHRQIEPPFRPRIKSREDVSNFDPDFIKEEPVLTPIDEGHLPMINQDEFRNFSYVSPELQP
Assay [9] has the same target. The settings on record: at 10 µM.
The target of assay [10] is Protein kinase C theta type (Homo sapiens) (UniProt Q04759). The following applies: at 10 µM.
Chain of Protein kinase C theta type (Homo sapiens) (Q04759 whole entry, looked up): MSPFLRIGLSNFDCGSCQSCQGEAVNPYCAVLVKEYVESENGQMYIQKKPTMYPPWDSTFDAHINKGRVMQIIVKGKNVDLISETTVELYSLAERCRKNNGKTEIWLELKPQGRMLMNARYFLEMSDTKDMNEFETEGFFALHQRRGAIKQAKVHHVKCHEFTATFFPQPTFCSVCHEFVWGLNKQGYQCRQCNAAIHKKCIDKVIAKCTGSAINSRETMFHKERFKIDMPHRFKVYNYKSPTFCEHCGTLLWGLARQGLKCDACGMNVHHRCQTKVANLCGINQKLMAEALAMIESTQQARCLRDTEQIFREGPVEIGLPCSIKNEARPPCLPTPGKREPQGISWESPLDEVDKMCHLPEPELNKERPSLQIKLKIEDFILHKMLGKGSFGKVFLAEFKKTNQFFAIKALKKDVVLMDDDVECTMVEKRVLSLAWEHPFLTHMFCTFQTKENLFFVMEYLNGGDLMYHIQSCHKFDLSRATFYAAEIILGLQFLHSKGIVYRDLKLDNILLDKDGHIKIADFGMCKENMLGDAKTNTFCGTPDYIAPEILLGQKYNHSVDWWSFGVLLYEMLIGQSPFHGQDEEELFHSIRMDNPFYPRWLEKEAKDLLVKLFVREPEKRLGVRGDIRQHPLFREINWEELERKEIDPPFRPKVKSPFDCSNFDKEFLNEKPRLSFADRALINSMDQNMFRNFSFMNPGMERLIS
The target of assay [11] is T2, Serine/threonine-protein kinase D1 (Homo sapiens) (UniProt Q15139).
T2 sequence (whole entry): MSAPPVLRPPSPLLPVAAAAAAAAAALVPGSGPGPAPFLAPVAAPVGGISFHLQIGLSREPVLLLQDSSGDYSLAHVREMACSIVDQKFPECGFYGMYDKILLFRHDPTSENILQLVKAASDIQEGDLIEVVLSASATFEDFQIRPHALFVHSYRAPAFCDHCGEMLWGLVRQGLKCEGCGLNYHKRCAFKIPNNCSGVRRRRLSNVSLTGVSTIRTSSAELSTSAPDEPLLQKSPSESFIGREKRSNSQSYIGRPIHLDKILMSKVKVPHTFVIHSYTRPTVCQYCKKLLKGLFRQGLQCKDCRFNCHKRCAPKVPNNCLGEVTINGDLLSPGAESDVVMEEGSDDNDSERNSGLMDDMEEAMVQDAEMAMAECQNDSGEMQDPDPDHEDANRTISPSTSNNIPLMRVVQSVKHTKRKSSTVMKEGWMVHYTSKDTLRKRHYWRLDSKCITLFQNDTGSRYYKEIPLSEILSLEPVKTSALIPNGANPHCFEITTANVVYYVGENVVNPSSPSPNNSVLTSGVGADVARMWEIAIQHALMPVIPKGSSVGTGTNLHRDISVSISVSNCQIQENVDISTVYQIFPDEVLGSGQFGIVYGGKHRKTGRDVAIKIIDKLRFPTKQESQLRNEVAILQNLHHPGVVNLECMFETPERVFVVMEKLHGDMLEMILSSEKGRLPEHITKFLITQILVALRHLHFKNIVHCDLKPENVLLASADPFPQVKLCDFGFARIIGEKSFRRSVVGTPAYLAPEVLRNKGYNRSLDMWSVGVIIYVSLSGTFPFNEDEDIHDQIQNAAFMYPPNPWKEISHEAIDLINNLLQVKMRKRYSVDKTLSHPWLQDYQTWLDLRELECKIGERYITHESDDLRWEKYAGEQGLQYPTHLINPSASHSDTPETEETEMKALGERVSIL
The following applies: at 1 µM.

The target in assay [12] is T3, Serine/threonine-protein kinase D2 (Homo sapiens) (UniProt Q9BZL6).
T3 sequence (whole entry): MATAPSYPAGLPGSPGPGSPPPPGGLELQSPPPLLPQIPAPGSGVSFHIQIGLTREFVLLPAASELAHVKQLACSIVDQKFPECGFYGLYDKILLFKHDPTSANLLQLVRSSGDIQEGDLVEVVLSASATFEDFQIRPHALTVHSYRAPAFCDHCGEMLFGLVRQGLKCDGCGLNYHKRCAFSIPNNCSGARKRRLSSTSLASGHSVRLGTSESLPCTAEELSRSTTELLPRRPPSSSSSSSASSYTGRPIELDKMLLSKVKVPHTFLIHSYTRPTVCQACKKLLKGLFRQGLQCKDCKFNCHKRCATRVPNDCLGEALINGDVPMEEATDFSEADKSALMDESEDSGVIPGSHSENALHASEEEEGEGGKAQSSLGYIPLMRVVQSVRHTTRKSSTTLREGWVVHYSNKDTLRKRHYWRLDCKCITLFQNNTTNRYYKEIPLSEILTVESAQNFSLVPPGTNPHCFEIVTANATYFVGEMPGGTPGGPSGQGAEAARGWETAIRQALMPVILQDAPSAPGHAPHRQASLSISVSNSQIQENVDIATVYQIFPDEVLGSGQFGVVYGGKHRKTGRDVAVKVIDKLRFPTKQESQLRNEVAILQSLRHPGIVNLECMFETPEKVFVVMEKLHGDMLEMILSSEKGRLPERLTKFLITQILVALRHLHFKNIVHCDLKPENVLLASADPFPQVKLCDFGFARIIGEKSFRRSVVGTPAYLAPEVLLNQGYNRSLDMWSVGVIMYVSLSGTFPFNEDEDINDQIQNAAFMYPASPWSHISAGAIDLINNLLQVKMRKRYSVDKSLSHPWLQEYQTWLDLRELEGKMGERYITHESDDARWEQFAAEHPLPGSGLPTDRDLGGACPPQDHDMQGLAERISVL
The following applies: at 1 µM.

Assay [13] concerns the target T3, Serine/threonine-protein kinase D2 (Homo sapiens). The settings on record: at 10 µM.
The target of assay [14] is T4, Serine/threonine-protein kinase haspin (Homo sapiens) (UniProt Q8TF76).
T4 sequence (whole entry): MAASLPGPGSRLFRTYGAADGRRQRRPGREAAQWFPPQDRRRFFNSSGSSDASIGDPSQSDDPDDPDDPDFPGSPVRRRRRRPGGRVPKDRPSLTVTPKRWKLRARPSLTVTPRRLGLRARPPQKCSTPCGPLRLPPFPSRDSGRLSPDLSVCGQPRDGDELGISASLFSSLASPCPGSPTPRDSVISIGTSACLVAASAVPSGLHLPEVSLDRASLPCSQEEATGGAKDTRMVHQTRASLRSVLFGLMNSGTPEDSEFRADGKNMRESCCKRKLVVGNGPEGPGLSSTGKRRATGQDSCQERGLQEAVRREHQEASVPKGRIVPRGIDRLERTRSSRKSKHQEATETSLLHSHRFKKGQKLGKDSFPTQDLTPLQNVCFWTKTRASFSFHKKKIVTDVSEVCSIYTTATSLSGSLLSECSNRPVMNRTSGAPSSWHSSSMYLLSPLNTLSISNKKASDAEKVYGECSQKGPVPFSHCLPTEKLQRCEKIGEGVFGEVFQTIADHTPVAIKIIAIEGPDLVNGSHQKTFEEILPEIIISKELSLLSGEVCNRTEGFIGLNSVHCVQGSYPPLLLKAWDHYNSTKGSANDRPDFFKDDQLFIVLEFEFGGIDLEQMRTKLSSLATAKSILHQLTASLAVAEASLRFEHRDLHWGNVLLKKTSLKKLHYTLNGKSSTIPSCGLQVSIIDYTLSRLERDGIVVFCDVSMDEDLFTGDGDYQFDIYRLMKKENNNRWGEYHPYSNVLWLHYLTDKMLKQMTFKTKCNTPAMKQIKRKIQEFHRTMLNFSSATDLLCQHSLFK
The following applies: at 1 µM.

Assay [15] has as its target T4, Serine/threonine-protein kinase haspin (Homo sapiens). The settings on record: at 10 µM.
Assay [16] addresses T2, Serine/threonine-protein kinase D1 (Homo sapiens). The following applies: at 10 µM.
The target in assay [17] is T5, Protein kinase C iota type (Homo sapiens) (UniProt P41743).
T5 sequence (whole entry): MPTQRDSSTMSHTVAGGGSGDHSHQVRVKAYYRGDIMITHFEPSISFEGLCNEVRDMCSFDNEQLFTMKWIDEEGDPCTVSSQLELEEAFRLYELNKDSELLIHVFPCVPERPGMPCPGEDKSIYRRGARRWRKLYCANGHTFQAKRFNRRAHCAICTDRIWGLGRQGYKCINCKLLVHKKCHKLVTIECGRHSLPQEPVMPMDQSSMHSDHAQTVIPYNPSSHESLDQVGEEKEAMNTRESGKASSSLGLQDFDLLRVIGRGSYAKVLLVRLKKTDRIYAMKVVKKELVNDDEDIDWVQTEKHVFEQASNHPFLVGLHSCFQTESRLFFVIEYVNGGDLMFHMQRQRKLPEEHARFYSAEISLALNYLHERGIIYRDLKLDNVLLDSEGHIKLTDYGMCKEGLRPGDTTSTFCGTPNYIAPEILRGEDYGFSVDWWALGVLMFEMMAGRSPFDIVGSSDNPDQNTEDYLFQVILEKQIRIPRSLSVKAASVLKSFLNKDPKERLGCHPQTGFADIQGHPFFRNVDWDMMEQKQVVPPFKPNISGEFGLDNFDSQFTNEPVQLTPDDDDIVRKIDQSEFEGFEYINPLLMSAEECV
The settings on record: at 10 µM.

Assay [18] addresses T5, Protein kinase C iota type (Homo sapiens). The settings on record: at 1 µM.
In assay [19] the target is Protein kinase C theta type (Homo sapiens) (UniProt Q04759). The following applies: at 1 µM.

Chain of Tyrosine-protein kinase HCK (Homo sapiens) (P08631 2-526 limits assumed): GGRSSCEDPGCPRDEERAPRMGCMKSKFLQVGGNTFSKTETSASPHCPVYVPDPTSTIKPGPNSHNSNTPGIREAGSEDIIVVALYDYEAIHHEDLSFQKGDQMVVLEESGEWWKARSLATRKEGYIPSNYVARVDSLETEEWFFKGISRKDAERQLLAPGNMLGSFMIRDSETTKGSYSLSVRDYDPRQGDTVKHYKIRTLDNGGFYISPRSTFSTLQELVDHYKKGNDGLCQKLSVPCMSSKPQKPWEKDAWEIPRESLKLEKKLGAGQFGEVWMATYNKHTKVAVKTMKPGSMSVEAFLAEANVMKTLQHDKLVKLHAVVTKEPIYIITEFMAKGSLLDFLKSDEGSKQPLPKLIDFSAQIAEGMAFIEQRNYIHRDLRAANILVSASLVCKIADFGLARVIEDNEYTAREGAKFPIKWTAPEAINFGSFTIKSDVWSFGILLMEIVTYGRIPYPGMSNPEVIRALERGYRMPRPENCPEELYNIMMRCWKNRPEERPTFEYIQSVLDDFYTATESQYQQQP

Turning to `COc1cc2c(cc1OC)-c1n[nH]c(Nc3cccc(F)c3)c1C2`, the residual activity – broadly, the signal under treatment as a percentage of the control signal – in assay [1] came to 22%; in assay [2], 6%; in [3], 19%; in [4], 2%; in assay [5], 105%; in [6], 115%. Moreover, the residual activity came to 109% in assay [7]; 102% in assay [8]; 70% in assay [9]; 81% in assay [10]; 78% in assay [11]; 107% in assay [12]. The residual activity in [13] was determined as 104%.
Turning to `Nc1n[nH]c2nc3ccccc3nc12`, the residual activity in assay [14] was determined as 96%; in assay [15], 41%; in assay [1], 75%; in assay [2], 60%; in assay [4], 88%; in assay [5] it was 121%. In addition, the residual activity in [6] came out at 132%; in assay [8] it was 89%; in assay [9] it was 68%; in assay [10], 85%; in [11] it was 83%; in assay [16], 69%. In assay [13], the residual activity was 87%.
Turning to `O=c1c(-c2ccc(F)cc2)c(-c2ccncc2)[nH]n1-c1ccc(Cl)cc1`, the residual activity was determined as 75% in [15]; 61% in assay [2]; 81% in [4]; 73% in [6]; 72% in assay [9]; 71% in assay [10]. The residual activity in [17] worked out at 100%; in assay [11], 99%; in assay [16], 37%; in assay [13] it was 73%.
As to `CCOC(=O)c1c(C)[nH]c(/C=C2\C(=O)Nc3ccccc32)c1C`, the residual activity was 77% in assay [1]; 74% in [2]; 93% in assay [3]; 97% in [4]; 119% in assay [5].
With `COc1ccc(-c2cnc3c(-c4ccsc4)cnn3c2)cc1`, the residual activity was determined as 95% in assay [14]; 83% in assay [15]; 59% in assay [1]; 76% in [2]; 134% in [5]; 76% in [9]. Moreover, the residual activity in assay [18] was 81% (inactive); in [17] it was 77%; in assay [11], 84%; in [16], 97%.
For the compound `O=c1cc(N2CCOCC2)oc2c(-c3ccccc3)cccc12`, the residual activity was 54% in assay [15]; 66% in [1]; 58% in [2]; 133% in assay [5]; 66% in assay [9]; 63% in [17].
As to `Cc1cc(C)c(/C=C2\C(=O)Nc3ccccc32)[nH]1`, the residual activity in assay [14] stood at 100%; in [15], 77%; in assay [1], 60%; in assay [2] it was 25%; in assay [3] it was 63%; in assay [4], 40%. The residual activity stood at 103% in assay [19] and 78% in assay [11].
Regarding `CSc1nc(-c2ccc(F)cc2)c(-c2ccnc(NC(C)c3ccccc3)c2)[nH]1` (centres undefined), the residual activity is 85% in assay [1]; 51% in [2]; 102% in assay [3]; 86% in [4]; 87% in [8]; 73% in assay [9]. The residual activity amounted to 101% in [19]; 72% in [10]; 99% in [17]; 97% in [11]; 44% in assay [16]; 94% in assay [13].
For the compound `CCCCc1c(-c2ccc(O)cc2)[nH]c2nccnc12`, the residual activity in assay [14] was determined as 34%; in assay [15], 12%; in assay [1], 64%; in assay [2] it was 23%; in assay [3] it was 63%; in assay [4], 64%. Moreover, the residual activity amounted to 131% in assay [5]; 96% in assay [8]; 77% in assay [9]; 83% in assay [17]; 83% in assay [11]; 59% in assay [16].
For the compound `COc1ccc(COc2ccc(Cc3cnc(N)nc3N)cc2OC)cc1`, the residual activity in assay [2] is 65%; in assay [5] it was 128%; in assay [6], 133%; in assay [11], 81%; in [16], 77%.
